Out of some 2,400 compounds screened, about 1,400 (58%) were called active. The set was probably picked from earlier hits. Some of the results follow. Values without a mark were called inactive.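 The calls were made as follows: active = inhibition of 30% or more at any tested dose; inconclusive = primary hits over the limit that were never retested; inactive = the rest.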
Experiment: ADP Hunter readout inhibition without MgcRacGAP – biochemical, coupled enzyme counter-screen, artefact control for MgcRacGAP inhibitor project, dose response (AID 624351);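 also: signal is the ADP detection kit reading of free GDP without any GAP enzyme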;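 as to inhibition: 0% = median positive control wells and 100% = median negative control wells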
Conditions: fluorescence, no MgcRacGAP; series mostly up to 80 µM

Structure (SMILES)	IC50	inhibition
O=C(Nc1ccc(Oc2nnc(-c3ccccc3)c3ccccc23)cc1)c1ccccc1	inactive	–
Fc1ccc(CN2CCN(C(c3ccccc3)c3ccccc3)CC2)cc1	inactive	–
C/C(CC(=O)Nc1ccc(N(C)C)cc1)=N\NC(=O)c1ccc([N+](=O)[O-])cc1	59.5 µM (active)	–
COC(=O)C1=C(C)N(CC2CCCO2)C(=O)/C1=C\c1ccc(O)cc1 (centres undefined)	24.4 µM (active)	–
O=C(c1cccc(F)c1)N1CCN(C2CCCCC2)CC1	inactive	–
Cn1c(N=Nc2ccc(N3CCOCC3)cc2)[n+](C)c2ccccc21	58.3 µM (active)	–
O=C(CN1CCOCC1)Nc1ccc2c(c1)OCCO2	inactive	–
CCS(=O)(=O)C1=NN2C(=N)/C(=C\c3ccc(SCc4ccco4)o3)C(=O)N=C2S1	inactive	–
O=C(CN1CCN(c2ncccn2)CC1)N1CCCC1	inactive	–
CCN(CC)CC(C)(C)C(=O)/C=C/c1ccc(/C=C/C(=O)C(C)(C)CN(CC)CC)cc1	inactive	–
O=C(COc1ccccc1C(=O)N/N=C\c1ccc(O)c(O)c1)N/N=C/c1ccc(O)c(O)c1	28.8 µM (active)	–
CC(C)C1N=C2c3ccccc3N=C(SCC(=O)c3ccc(O)c(O)c3)N2C1=O (centres undefined)	34.7 µM (active)	–
CN(C)CCNc1ccc2nnn3c4ccc(O)cc4c(=O)c1c23	inactive	–
C#CCOCCOCCOCCNc1nc(N2CCN(C(=O)[C@H](CCCCN)n3cc([C@@H](N)C(C)CC)nn3)CC2)nc(N2CCN(C(=O)[C@H](Cc3cc4ccccc4[nH]3)n3cc([C@@H](N)C(C)CC)nn3)CC2)n1 (some centres undefined)	inactive	–
c1csc(CNc2ccc3c(c2)OCCO3)c1	69.2 µM (active)	–
CCN1CCN(CC(=O)N/N=C/c2cc(Br)cs2)CC1	inactive	–
COc1cc(/C=C2\SC(=Nc3c(C)n(C)n(-c4ccccc4)c3=O)NC2=O)ccc1O	44.4 µM (active)	–
O=C(O)c1ccc2nc(-c3ccco3)c(-c3ccco3)nc2c1	inactive	–
COc1ccccc1NS(=O)(=O)c1ccc(C)c(C(=O)N2CCN(c3ccc(O)cc3)CC2)c1	23.6 µM (active)	–
Nc1c(/C=C2/C=CC(=O)C(O)=C2)c(=O)nc2sc(CC(=O)N3CCCC3)nn12	59.4 µM (active)	–
CCN1CCN(CC(=O)Nc2nc3ccccc3s2)CC1	inactive	–
COc1cc(/C=C/C=C2/CC/C(=C/C=C/c3ccc(O)c(OC)c3)C2=O)ccc1O	inactive	–

Structure (SMILES)	IC50	inhibition
Cc1ccc(NC(=O)CNCC(c2ccccc2)N(C)C)cc1F (centres undefined)	inactive	–
COc1ccc(/C=N\NC(=O)c2ccc(=O)[nH]n2)cc1O	26 µM (active)	–
Cc1c(O)ccc(NC(=O)/C=C/c2ccccc2)c1C	37.7 µM (active)	–
CCN(CC)c1ccc(NC(=O)C2=CC=CN3CCS(=O)(=O)N=C23)cc1	74.2 µM (active)	–
CCOc1cc(/C=N/NC(=O)CCCC(=O)NC2CCCCC2)ccc1O	62.2 µM (active)	–
Cn1c(=O)[nH]c(=O)c2c1[nH]c(=S)n2Cc1ccc(Cl)cc1	22.2 µM (active)	–
N#Cc1c(Nc2ccc(Cl)cc2)s[nH]c1=O	inactive	–
Cc1ccc(/C=N/Nc2ccc(C(=O)O)cc2)s1	79.7 µM (active)	–
COc1cc(/C=N/NC(=O)c2cccc(NC(=O)c3ccccc3C)c2)ccc1O	34.4 µM (active)	–
Cc1cc(-c2ccccc2)nc(N/N=C/c2ccc(O)cc2)n1	31.6 µM (active)	–
O=C(/C(=C/c1cccnc1)n1ccnc1)c1ccc(Cl)cc1Cl	inactive	–
COc1cccc(CN2CCN(Cc3cccc(Oc4ccccc4)c3)CC2)c1OC	inactive	–
N/C(=N\N=C\c1ccc(O)cc1)c1nonc1N	31.1 µM (active)	–
COc1cc(/C=C/C(=O)OCC(=O)N(C)Cc2ccccc2)ccc1O	34.7 µM (active)	–
O=C(O)c1cccc(-n2sc3ccccc3c2=O)c1	inactive	–
COc1cc(/C=C2\SC(=S)N(NC(=O)c3ccncc3)C2=O)ccc1O	44.1 µM (active)	–
C=CCn1c(SCC(=O)Nc2ccc(O)cc2)nc2sc(CC)cc2c1=O	37.1 µM (active)	–
Cc1ccc(C(C2=C(O)CC(C)(C)CC2=O)C2C(=O)CC(C)(C)CC2=O)o1 (centres undefined)	inactive	–
COc1ccc(-n2c(SCC(=O)C(C)(C)C)nc3c(sc(=S)n3-c3ccccc3)c2=O)c(OC)c1	inactive	–
COc1cc(CN2CCN(C(=O)c3cccc4ccccc34)CC2)cc(OC)c1OC	inactive	–
CC(=O)NN1C(=O)/C(=C/c2ccc(Br)o2)SC1=S	inactive	–
Cc1cc2nc(/N=C(\N)NC(=O)N3c4ccccc4Sc4ccccc43)nc(C)c2cc1C	inactive	–

Structure (SMILES)	IC50	inhibition
O=C(O)c1ccc(S(=O)(=O)c2ccc3c(c2)C(=O)N(NC(=O)c2cccnc2)C3=O)cc1	inactive	–
Nc1ccc2c(c1)Cc1cc(N)c(Br)cc1-2	7.05 µM (active)	–
COCc1cc(S(=O)c2ccc(Cl)cc2)nc(C)n1 (centres undefined)	inactive	–
Clc1cccc(-c2ccc(C=Nc3ccc(N4CCOCC4)cc3)o2)c1Cl	14.8 µM (active)	–
O=[N+]([O-])c1cccc(SSc2cccc([N+](=O)[O-])c2)c1	inactive	–
O=C(O)c1ccc2c(c1)C(=O)/C(=C\c1ccco1)C2=O	inactive	–
COc1cc(OC)c(OC)cc1CN1CCN(Cc2ccc(SC)cc2)CC1	inactive	–
CCN(CC)c1ccc(/C=C2/SC(=O)N(C(C)C)C2=O)o1	58.5 µM (active)	–
O=c1c2cc(F)ccc2sn1-c1ccccc1Cl	inactive	–
Cc1ccccc1N1C(S)=C(C#N)C(=O)NC12CCCCC2	inactive	–
COc1nc(N)nc(NC(=O)c2cccs2)c1N=O	inactive	–
N#CC(C#N)=C1C=CC=CN1/C(=C\c1ccco1)C(=O)c1ccc(Br)cc1	inactive	–
O=C(C[n+]1ccccc1)N/N=C/c1ccc(O)cc1	81.2 µM (active)	–
CCOC(=O)C1CCCN(C(=S)Nc2ccc(Nc3ccccc3)cc2)C1 (centres undefined)	55.1 µM (active)	–
CCCCN(CC)CCNC(=O)c1cc2c(-c3ccc(Cl)cc3)nn(C)c2s1	–	22.5% [at 40 µM]
COC(C(=O)N/N=C(\C)CC(=O)Nc1ccc(N(C)C)cc1)c1ccccc1 (centres undefined)	47.7 µM (active)	–
COc1ccc2c(c1)Sc1ccccc1N2	34.1 µM (active)	–
O=C(CNCc1ccco1)Nc1cccc(S(=O)(=O)N2CCCCC2)c1	inactive	–
COc1cc2c(cc1OC)C1(CCCC1)C(N)=C2C#N	57.3 µM (active)	–
c1nc(SSc2ncnc3nc[nH]c23)c2[nH]cnc2n1	inactive	–
